Source: PubChem BioAssay
This is a sample that favours compounds with a hit; in the whole collection about 4.2% have one here.
CCHF vOTU inh: CCHFV vOTU protease inhibition. Pep-AMC fluorescence. inhibition, % at 11.5 µM. actives 0.55% (n = 370,000). AID 651958; in the data active = inhibition above about 30%
GDH-TPI counter-1: GDH-TPI coupled enzyme inhibition counter-screen; GDH-TPI coupled enzyme counterscreen, NADH absorbance; inhibition, % at 4.8 µM; actives 1.2% (n = 360,000); in the data active = inhibition above about 30%
Mtb FBA inh: inhibits M. tuberculosis FBA enzyme; purified M. tuberculosis FBA, fluorescence read-out; inhibition, % at 1 µM; actives 2.3% (n = 360,000)
Target sequence (P9WQA3 whole entry, looked up): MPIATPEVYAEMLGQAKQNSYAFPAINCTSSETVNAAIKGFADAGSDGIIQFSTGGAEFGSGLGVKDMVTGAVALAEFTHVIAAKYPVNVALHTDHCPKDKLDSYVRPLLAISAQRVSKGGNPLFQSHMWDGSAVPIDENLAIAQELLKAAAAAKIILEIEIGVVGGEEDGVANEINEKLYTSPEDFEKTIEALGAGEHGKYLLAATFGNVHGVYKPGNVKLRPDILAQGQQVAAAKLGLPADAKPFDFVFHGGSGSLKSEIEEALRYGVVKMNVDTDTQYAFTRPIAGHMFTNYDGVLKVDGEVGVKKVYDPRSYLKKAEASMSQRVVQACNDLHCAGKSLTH
RecA intein inh: inhibitors of M. tuberculosis RecA intein splicing | AID 2221 | inhibition, % (concentration not given with the values) | cell-free RecA intein splicing, fluorescence | actives 0.75% (n = 290,000) | P9WHJ3; in the data active = inhibition above about 30%
Mtb FBA confirm: Mtb FBA inhibition, confirmed; actives 78% (n = 5,600); purified M. tuberculosis FBA, fluorescence read-out; AID 651616; inhibition, % at 1 µM; shares compounds with Mtb FBA inh
GDH-TPI counter-2: inhibits GDH-TPI coupling enzymes, flagging Mtb FBA hits. AID 652141. GDH-TPI coupled enzyme counterscreen, fluorescence. shares compounds with Mtb FBA inh. inhibition, % at 1 µM. actives 81% (n = 5,600); in the data active = inhibition above about 10%
Numbers stand for hits; - = inactive; . = no result shown; + = active, no number. Cut-off read from the data, not from the text of the source, unless noted: active = inhibition above about 27%; inactive = the rest.

SMILES	CCHF vOTU inh	GDH-TPI counter-1	Mtb FBA inh	RecA intein inh	Mtb FBA confirm	GDH-TPI counter-2
CCc1noc(C)c1C(=O)Nc1ccc(S(=O)(=O)N2CCCCC2)cc1	-	-	-	-	.	.
COc1ccc2cc3cc(C(=O)Nc4cc(OC)c(OC)c(OC)c4)oc3nc2c1	-	-	-	-	.	.
c1ccc2c(c1)[nH]c1cnccc12	-	-	37.0	-	32.0	40.9
CC(=O)Nc1cccc(C(=O)NN2C(=O)NC3(CCC(C)CC3)C2=O)c1 (centres undefined)	-	-	-	.	.	.
CCOC(=O)N1CCN(C(=O)c2cccc(S(=O)(=O)Nc3ccc(Br)cc3)c2)CC1	-	-	-	-	.	.
Cc1nc2ccccc2c(=O)n1/N=C/C=C/c1ccccc1	-	-	-	-	.	.
CC(C)CNC(=O)C1(C)CCCN1C(=O)c1ccncc1 (centres undefined)	-	-	-	.	.	.
Cc1ccc(CNC(=O)c2ccc(Cn3cc(-c4ccc(C)cc4)nc3-c3ccncc3)cc2)cc1	-	-	-	-	.	.
COCc1cc(=O)n2[nH]c(-c3ccco3)cc2n1	-	-	34	-	-	-
CCN(CC)CC(=O)n1c2c(c3ccccc31)CCCC2	-	-	-	-	.	.
C=CCOc1c(CNc2cccc(C(=O)O)c2)cccc1OC	-	-	29	-	39	53
CCc1cc(=O)oc2cc(C)cc(OC(C)C(=O)NCCCN3CCOCC3)c12 (centres undefined)	-	-	59	-	85	60
COc1ccc(CNC(=O)CC2C[C@H](C(=O)N3CCOCC3)[C@@]3(C)c4[nH]c5ccccc5c4CCN3C2=O)cc1OC (some centres undefined)	-	-	-	.	.	.
CCN(CC(=O)Nc1ccccc1C(F)(F)F)C(=O)CSCc1ccc(C)cc1	-	-	-	-	.	.
OC[C@@H]1CN(CCNc2ccccc2)C[C@H](n2cnc3c(NCc4ccncc4)ncnc32)O1	-	-	-	.	.	.
CC(=O)c1sc2nc(C)cc(C)c2c1N	-	-	-	-	.	.
CCOc1ccc2nc(C)cc(C(=O)O)c2c1	-	-	87	-	74	51
COCc1cc(=O)n2[nH]c(-c3cccs3)cc2n1	-	-	30	-	65	66
CCCC(=O)OC12CCCN(C1)/C(=C/c1cccc(Cl)c1)C2 (centres undefined)	-	.	.	.	.	.
Cc1c(-c2ccnc3cc(C(=O)O)nn23)cnn1C	-	-	79	-	-	17
COC(=O)Cn1c(C(O)c2ccccc2)nc2ccccc21 (centres undefined)	-	-	-	-	.	.
COc1ccc(CSc2nc(O)cc(=O)n2CC(C)C)cc1F	-	-	-	-	.	.
COCCN1C=C(C(=O)OC)C(c2ccc(OC)c(OC)c2)C(C(=O)OC)=C1	-	-	29	-	135	98
C[C@H](NC(=O)c1ncn2c1C(=O)NC[C@H]2C)C(=O)OC(C)(C)C	-	-	-	.	.	.
CCN(/C=N/c1sc2c(c1C#N)CC(C)(C)NC2(C)C)CC	-	-	-	-	.	.
SMILES	CCHF vOTU inh	GDH-TPI counter-1	Mtb FBA inh	RecA intein inh	Mtb FBA confirm	GDH-TPI counter-2
CCN(Cc1ccc(Cl)s1)C(=O)c1cccc(OCc2c(C)noc2C)c1	-	-	-	.	.	.
CCN(CC)CCN(Cc1cc2cc3c(cc2[nH]c1=O)OCO3)C(=S)NC	-	-	101.5	.	64.2	54.9
CCCCc1cc(=O)oc2cc(C)cc(OCC(=O)Nc3ccccn3)c12	-	-	33.7	-	-	-
CCCc1cc(Nc2c(C)n(C)n(-c3ccccc3)c2=O)n2c(nc3ccccc32)c1C#N	-	-	-	-	.	.
C=CC[C@@H](CC(=O)N[C@@H](CO)Cc1ccccc1)C(=O)N[C@H](COC(=O)[C@H](CC=C)CC(=O)OC(C)(C)C)Cc1c[nH]c2ccccc12	-	-	-	.	.	.
OCc1ccccc1-c1nc(NCC2CC2)nc2ccsc12	-	-	72	.	63	55
N#Cc1nc(-c2ccccc2F)oc1NCCN1CCOCC1	-	-	36	-	84	81
CCOc1c2ccc(C(=O)N[C@H](C)C3CCCCC3)cc2nn1CC	-	-	64.2	-	53.1	44.6
Cc1cc(C(=O)Nc2ccc(N3CCOCC3)cc2)c2ccccc2n1	-	-	-	-	.	.
Cc1ccc2nc(-c3ccccn3)oc2c1	-	-	103	-	42	30
O=C(NC1CCCN(Cc2ccc(Cl)cc2)C1)c1cnc2ccccn2c1=O (centres undefined)	-	-	54.9	-	117.6	81.6
S=C1SCCCN1Cc1ccc(Cl)cc1	-	-	-	.	.	.
N=c1c(C(=O)NCc2ccccc2)cc2c(=O)n3ccccc3nc2n1CCCN1CCOCC1	-	-	78.7	.	-	-
CC(C)CCN(C(=O)c1ccc(Br)cc1)c1c(N)n(Cc2ccccc2)c(=O)[nH]c1=O	-	-	-	.	.	.
CC1(C)Oc2cc3oc(=O)ccc3c3c2C2C1CCC(C)(O3)C2O (centres undefined)	-	-	29.0	.	153.9	121.4
O=C(c1cc(-c2cccnc2)nc2ccccc12)N1CCN(S(=O)(=O)c2ccc(Cl)s2)CC1	-	-	-	.	.	.
CN(C(=O)COC(=O)c1ccccc1NC(=O)c1ccco1)C1CCS(=O)(=O)C1 (centres undefined)	-	-	-	-	.	.
CC(C)(C)C(=O)OCC12CCC(O1)C1(C)C(=O)OCC21 (centres undefined)	-	-	47	-	-	-
CCOC(=O)c1c(-c2ccccc2)oc2ccc(OCC(O)CNCCN(C)C)cc12 (centres undefined)	-	-	42.0	-	-	-
CC1(C(=O)Nc2ccc3c(c2)OCO3)Cc2c(-c3ccc4c(c3)OCO4)ccnc2O1 (centres undefined)	-	-	-	.	.	.
CC1(C)OC(=CC=Nc2ccc(Cl)cc2)OC1(C)C	-	-	49	-	+	+
O=c1[nH]c2cc(S(=O)(=O)CCO)ccc2o1	-	-	-	-	.	.
O=c1[nH]cnc2nn(-c3ccccc3)nc12	-	-	98.7	-	-	-
Cc1ccc2nc(C)c(C(=O)N/N=C/c3ccco3)cc2c1	-	-	-	-	.	.
COc1cccc(-c2nc(SC)nc3sc(C(=O)NC(C)(C)C)c(N)c23)c1	-	-	-	-	.	.
SMILES	CCHF vOTU inh	GDH-TPI counter-1	Mtb FBA inh	RecA intein inh	Mtb FBA confirm	GDH-TPI counter-2
O=c1oc(C2(O)CCCCC2)cc2ccc(/C=C/c3ccc(F)cc3)cc12	-	-	32	.	34	24
CCCOc1cccn2c(N(C)C(=O)c3ccccc3F)c(CC)nc12	-	-	-	.	.	.
CCC(CC)C1=NN2C(=N)/C(=C/c3ccc(OC(=O)c4ccco4)cc3)C(=O)N=C2S1	-	-	-	-	.	.
CCOC(=O)C1=CCN(S(=O)(=O)c2ccc(C)cc2)C1c1ccc(CC)cc1 (centres undefined)	-	.	-	.	.	.
Cc1ccc2cc3cc(C(=O)NC4CCCCC4)oc3nc2c1	-	-	39.3	-	+	+
CC(=O)OC12CCCN(C1)/C(=C/c1ccc(Cl)cc1)C2 (centres undefined)	-	.	.	.	.	.
COCCNC(=O)C1(C)Cc2c(-c3ccc4c(c3)OCO4)ccnc2O1 (centres undefined)	-	-	95.6	.	71.3	51.2
CN(C(=O)COC(=O)c1ccc(Cl)cc1N)C1CCCCC1	-	-	39	-	40	32
